Compounds without any hit were thinned out: in the full panel of roughly 83,000, 20% have a hit.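 The endpoint reported here, percent growth, reads 100 for growth as untreated, 0 for no net growth and -100 for all cells dead.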 A number with no mark means an inactive call. Active and inactive are the calls of the source. Rule for the calls: active = growth percent below 10; inactive = the rest.
Key:
Assay in all cases: NCI-60 one-dose screen, 48 h (100 = growth as untreated, 0 = no growth, -100 = all killed)
Settings in all cases: 10 µM unless noted
DU-145 prostate = tested on: DU-145 prostate
K-562 leukemia = tested on: K-562 leukemia
MALME-3M melanoma = tested on: MALME-3M melanoma
MDA-MB-231 breast = tested on: MDA-MB-231 breast
RXF 393 renal = tested on: RXF 393 renal
SF-268 CNS = tested on: SF-268 CNS
SF-295 CNS = tested on: SF-295 CNS
SF-539 CNS = tested on: SF-539 CNS
UACC-257 melanoma = tested on: UACC-257 melanoma
M14 melanoma = tested on: M14 melanoma
HCT-15 colon = tested on: HCT-15 colon
HT29 colon = tested on: HT29 colon
SNB-75 CNS = tested on: SNB-75 CNS
SNB-19 CNS = tested on: SNB-19 CNS
U251 CNS = tested on: U251 CNS
PC-3 prostate = tested on: PC-3 prostate
SK-MEL-5 melanoma = tested on: SK-MEL-5 melanoma
UACC-62 melanoma = tested on: UACC-62 melanoma
LOX IMVI melanoma = tested on: LOX IMVI melanoma
SK-MEL-28 melanoma = tested on: SK-MEL-28 melanoma

Structure (SMILES)	growth (DU-145 prostate)	growth (K-562 leukemia)	growth (MALME-3M melanoma)	growth (MDA-MB-231 breast)	growth (RXF 393 renal)	growth (SF-268 CNS)	growth (SF-295 CNS)	growth (SF-539 CNS)	growth (UACC-257 melanoma)	growth (M14 melanoma)	growth (HCT-15 colon)	growth (HT29 colon)	growth (SNB-75 CNS)	growth (SNB-19 CNS)	growth (U251 CNS)	growth (PC-3 prostate)	growth (SK-MEL-5 melanoma)	growth (UACC-62 melanoma)	growth (LOX IMVI melanoma)	growth (SK-MEL-28 melanoma)
CC(=O)N1N=C(c2ccc3c(c2)OCO3)CC1c1c(C)nn(-c2ccccc2)c1N(C)Cc1ccccc1 (stereo not given)	94.6%	56.5%	84.8%	81%	79.2%	74.4%	68.9%	94.5%	56.7%	77.2%	79.2%	49.8%	78.7%	64.8%	72.3%	34.3%	79.8%	49.5%	86.5%	93.3%
O=C1NC(=S)S/C1=C\c1cc(Br)ccc1O	105%	112%	71.8%	96.7%	115%	90.1%	111%	93.1%	105%	88.5%	97.8%	119%	97.8%	107%	99.9%	104%	92.6%	84.8%	100%	111%
Cc1ccc2nc(SCC(=O)Nc3ccc(-c4nc5ccccc5s4)c(Cl)c3)[nH]c2c1	132%	109%	131%	113%	98.6%	105%	106%	109%	96.9%	111%	101%	106%	94.6%	102%	105%	107%	102%	90.3%	107%	118%
CNCCCn1c2c(c3ccc(F)cc3c1=O)C(=O)c1cc(OC)cnc1-2	0.683% (active)	1.41% (active)	-56.6% (active)	11.7%	-78.8% (active)	4.62% (active)	-15.3% (active)	-24.7% (active)	-16.5% (active)	-10.8% (active)	-3.12% (active)	-20.9% (active)	-23.4% (active)	11.9%	-25.8% (active)	6.67% (active)	-97.3% (active)	-33.4% (active)	-70.7% (active)	9.85% (active)
CCSc1nc(-c2ccc(F)cc2)c(C#N)c(=O)[nH]1	122%	124%	85.1%	114%	104%	116%	103%	108%	102%	110%	104%	106%	93.5%	107%	107%	127%	101%	97.5%	95.4%	108%
CCCCCCCCCCOC(C)=O	112%	107%	108%	107%	112%	106%	80%	96.1%	94%	106%	107%	106%	80.7%	108%	108%	93.4%	107%	103%	108%	110%
COc1cnc2c(c1)C(=O)c1c-2n(CCCN2CCC(O)CC2)c(=O)c2cc(F)ccc12	-8.46% (active)	-0.117% (active)	-61.9% (active)	19.9%	-43.1% (active)	9.51% (active)	-20.7% (active)	-17.1% (active)	-16.3% (active)	-22.4% (active)	7.5% (active)	-20.6% (active)	-16.9% (active)	14%	-28.4% (active)	3.1% (active)	-98.9% (active)	-40.8% (active)	-70.3% (active)	13.2%
COc1cccc(/C=N\NC(=O)c2ccncc2)c1O	51.7%	71.2%	68.3%	47.1%	57.3%	42.2%	55.8%	55.7%	49.6%	34.4%	23.9%	67.6%	57.1%	52.6%	31.6%	47.1%	58.8%	41.2%	15.2%	69.6%
